Hits are enriched below; roughly 3.4% of the tested compounds scored in any of these assays.
GPR151 activ = activators of human GPR151; actives 1% (n = 650,000); PathHunter beta-arrestin GPR151 cells, luminescence; Q8TDV0; AID 1508602; activation, % at 11.2 µM; in the data active means activation above about 4.9%
MITF primary = inhibitors of human MITF; O75030; AlphaScreen MITF homodimerization, bead proximity signal; actives 0.91% (n = 650,000); inhibition, % at 2.6 µM; in the data active means inhibition above about 50%
TEAD-YAP inh = TEAD-YAP interaction inhibition; HEK-TIYL cells, TEAD-Gal4/YAP UAS-luciferase luminescence; inhibition, % at 9.12 µM; actives 1.4% (n = 640,000); in the data active means inhibition above about 32%
FBW7 act = human FBW7 E3 ligase activation, primary screen | AlphaScreen FBW7–phospho-cyclin E peptide binding, activator screen | normalized activity (activation), % at 26.1 µM | actives 0.13% (n = 650,000) | Q969H0; in the data active means normalized activity above about 1.9%;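 further: purified mutant Fbw7 with reduced substrate affinity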
GPR151 conf act = confirmation of human GPR151 activators. shares compounds with GPR151 activ. 6,700 tested, under 10 active. activation, % at 11.2 µM. GPR151 PathHunter beta-arrestin cells, luminescence, 90 min; % of EA-reagent control over plate median;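 active means mean percent activation across replicates above the confirmation screen cutoff of 4.91%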
GPR119 ag = activates human GPR119 in a GPR151 counter-screen; GPR119 PathHunter beta-arrestin cells, luminescence, 90 min; 0 = compound-well median, 100 = enzyme-acceptor control; actives 0.3% (n = 6,700); activation, % at 11.2 µM; shares compounds with GPR151 activ;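 active means mean percent activation in the counterscreen above 29.09%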;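 further: counterscreen on off-target GPR119 to flag nonselective hits from the GPR151 activator screen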
Target sequence (Q8TDV5 whole entry, looked up): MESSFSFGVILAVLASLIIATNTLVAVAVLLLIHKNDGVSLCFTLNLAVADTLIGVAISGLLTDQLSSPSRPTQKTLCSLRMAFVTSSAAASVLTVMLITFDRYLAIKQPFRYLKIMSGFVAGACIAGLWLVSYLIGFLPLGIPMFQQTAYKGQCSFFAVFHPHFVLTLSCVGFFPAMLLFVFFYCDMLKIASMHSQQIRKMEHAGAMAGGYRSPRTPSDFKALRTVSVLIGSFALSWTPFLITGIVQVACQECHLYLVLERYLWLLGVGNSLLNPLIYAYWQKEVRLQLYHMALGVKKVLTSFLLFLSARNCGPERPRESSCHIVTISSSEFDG
Large screens that a line does not name were inactive (follow-up assays come after a bar, where shown); ! = not confirmed by another sample.

COc1ccc2oc(-c3ccccc3)c(C(=O)O)c2c1	none
CN(C)CCCN1c2ccccc2CCc2ccc(Cl)cc21	GPR151 activ 10! | GPR151 conf act inactive | GPR119 ag inactive
O=C(CSc1nc2ccsc2c(=O)n1Cc1ccccc1)NCCC1=CCCCC1	GPR151 activ 8.7 | GPR151 conf act inactive | GPR119 ag inactive
O=C(NC1CCC(O)CC1)c1ccc(CN2CCCCCCC2)[nH]c1=O (configuration not stated)	none
O=c1[nH]c(Cc2ccccc2)nc2c1C1(CCCCC1)Cc1ccccc1-2	GPR151 activ 5.1 | GPR151 conf act inactive | GPR119 ag inactive
COC(=O)C1CCN(Cc2ccc3c(c2)CN(C(=O)CCc2ccccn2)CCO3)CC1	none
CCOC(=O)C1C(=O)CC(C)(O)C(C(=O)OCC)C1c1ccc(C)cc1 (configuration not stated)	none
COc1ccccc1CNC(=O)c1cnn2c(C)c(Cc3ccc(C)cc3)c(C)nc12	GPR151 activ 5.6 | GPR151 conf act inactive | GPR119 ag inactive
Fc1ccc2nc(N3CCN(c4nc5ccccc5s4)CC3)sc2c1	GPR151 activ 15 | GPR151 conf act inactive | GPR119 ag inactive
CC(C)n1c(N2CCN(Cc3ccc4c(c3)OCO4)CC2)nc2c(NCc3nc4ccccc4[nH]3)ncnc21	none
COc1c(Br)cc(Br)cc1C(=O)Nc1nc2ccccc2s1	none
Cc1cccc(C)c1N=C1S/C(=C\c2cn(Cc3ccc(Cl)cc3Cl)c3ccccc23)C(=O)N1c1ccccc1	none
O=C(NCCO)c1ccn[nH]1	GPR151 activ 6.0 | GPR151 conf act inactive | GPR119 ag inactive
COc1ccc(/C=N/NC(=O)CNc2ccc3ccccc3c2)cc1OC	GPR151 activ 5.9 | GPR151 conf act inactive | GPR119 ag inactive
CC(NC(=O)/C=C/c1ccco1)c1ccccc1 (configuration not stated)	GPR151 activ 5.1 | GPR151 conf act inactive | GPR119 ag inactive
CN(C)c1ccc(NC(=O)CCN2C(=O)C3C4C=CC(C4)C3C2=O)cc1 (configuration not stated)	GPR151 activ 5.2 | GPR151 conf act inactive | GPR119 ag inactive
CCOc1ccc(CCNC(=O)c2[nH]c(C)c(C(C)=O)c2C)cc1OCC	GPR151 activ 14.2 | GPR151 conf act inactive | GPR119 ag inactive
COc1ccc(CN2CCc3nnc(C(CC(C)C)NC(C)=O)n3CC2)c(C)c1C (configuration not stated)	none
Cc1ccc(OCc2ccc(-c3nc(C#N)c(N(C)C)o3)o2)cc1	none
CC(=O)Cn1c(=O)c2c(nc3n(-c4ccccc4C)c(C)c(C)n23)n(C)c1=O	GPR151 activ 5.5 | GPR151 conf act inactive | GPR119 ag inactive
CCc1ccccc1OCC(=O)NCc1cccs1	none
O=C(Nc1ccc(S(=O)(=O)N2CCCCCC2)cc1)C(Cl)(Cl)Cl	GPR151 activ 6.7 | GPR151 conf act inactive | GPR119 ag inactive
CCNCCC1CCC(=O)N1Cc1nc2ccccc2s1 (configuration not stated)	none
Cc1c(C(=O)Nc2cc(Sc3ccc(F)cc3)cc([N+](=O)[O-])c2)sc2ncn(Cc3ccccc3F)c(=O)c12	GPR151 activ 5.1 | GPR151 conf act inactive | GPR119 ag inactive
CCOc1ccc(NC(=O)CSc2nc3ccc(N4CCCCC4)cc3c(=O)n2Cc2ccccc2)cc1	GPR151 activ 7.7 | GPR151 conf act inactive | GPR119 ag inactive
CCOc1cc([N+](=O)[O-])ccc1NC(=S)NC(=O)c1ccc(OC)c(OC)c1	none
COc1ccc(/C=C2/SC(N)=NC2=O)c(OC)c1	none
O=C(C1CC1)N1CCN(c2cccc(Cl)c2)CC1	none
O=C(Cn1c(=O)n(Cc2ccco2)c2ncccc21)NC1CC1	none
COc1ccc(CCn2c(=O)c(C#N)cc3c(=O)n4cccc(C)c4nc32)cc1OC	GPR151 activ 7.4 | GPR151 conf act inactive | GPR119 ag inactive
O=C1C(=O)N(CCCN2CCOCC2)C(c2cccnc2)/C1=C(/O)c1ccc(Br)cc1 (configuration not stated)	GPR151 activ 9.1 | GPR151 conf act inactive | GPR119 ag inactive
Nc1nonc1C(=O)N/N=C/c1cn(Cc2cccc(Cl)c2)c2ccccc12	none
COc1ccc(O)c(C(=O)CC(=O)c2ccccc2Cl)c1	none
O=C(CSc1ccc2nnc(-c3cccnc3)n2n1)N1CCCCC1CCn1ccnc1 (configuration not stated)	GPR151 activ 7.7 | GPR151 conf act inactive | GPR119 ag inactive
O=C(Nc1ccccc1)N1CCC(CO)(CCc2ccccc2)CC1	GPR151 activ 9.9 | GPR151 conf act inactive | GPR119 ag inactive
Cc1ccc(CCNS(=O)(=O)c2ccc3c(c2)OCCN3C)cc1	GPR151 activ 5.4 | GPR151 conf act inactive | GPR119 ag inactive
CC1=C(C#N)C(=O)N(CCO)C(=O)/C1=C\c1ccc(-c2ccc(C(=O)OC(C)C)cc2)o1	none
O=C1CCCN1CCCNc1nc(NCCCN2CCCC2=O)c2ncn(CCN3CCCC3=O)c2n1	none
COCCNC(=O)c1cccc(OC2CCN(Cc3cnc(SC)nc3)CC2)c1	GPR151 activ 7.9 | GPR151 conf act inactive | GPR119 ag inactive
COc1ccc(OCC(=O)N2CCN(C(=O)c3ccccc3)CC2)cc1	GPR151 activ 8.4 | GPR151 conf act inactive | GPR119 ag inactive
CCOC(=O)c1c(C)n(C)c2ccc(OCC#N)cc12	GPR151 activ 7.1 | GPR151 conf act inactive | GPR119 ag inactive
COc1ccc(C2/C(=C(/O)c3ccccc3)C(=O)C(=O)N2CCCn2ccnc2)c(OC)c1 (configuration not stated)	GPR151 activ 5.9 | GPR151 conf act inactive | GPR119 ag inactive
O=C1NC(=O)N(c2ccc(C(=O)O)cc2)C(=O)/C1=C/c1ccc2c(c1)OCO2	none
O=C(NC1CC1)c1ccc(-c2cnn3c(N4CCC[C@H]4CO)ccnc23)cc1	none
Cc1ccc(N(CC(O)Cn2c3ccccc3c3ccccc32)S(=O)(=O)c2ccc(C)cc2)cc1 (configuration not stated)	none
COc1cc([N+](=O)[O-])ccc1NC(=O)c1oc(=O)c2ccccc2c1-c1ccc(C)cc1	GPR151 activ 5.7 | GPR151 conf act inactive | GPR119 ag inactive
CCN(CC)c1nc(NCc2cccnc2)nc(N2CCN(c3ccccn3)CC2)n1	GPR151 activ 6.0 | GPR151 conf act inactive | GPR119 ag inactive
C=CCOc1ccc(/C=C2\C(=O)NN(c3ccccc3)C2=O)cc1OC	GPR151 activ 5.3 | GPR151 conf act inactive | GPR119 ag inactive
CCOc1ccc(NC(=O)c2nnn(-c3ccccc3OC)c2C)cc1	GPR151 activ 5.7 | GPR151 conf act inactive | GPR119 ag inactive

Assay outcomes as filed in PubChem.
